Consider 15 compounds from PubChem BioAssay (Tox21).

The nature of test [1]: qHTS assay to identify small molecule agonists of the estrogen related receptor (ERR) signaling pathway from Tox21 library (AID 1224849; calls by dose curve; note: nearly all actives have a fitted effect of over 15% in size). The settings on record: ERR reporter cell line, ONE-Glo luciferase, 18 h. The procedure, abridged: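 Luminescent agonist read-out (One-Glo, 30-minute room-temperature incubation) following 18-hour compound treatment at 37 C of the ERR cell line, which had been plated 6 hours before dosing.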
In general terms: qHTS replaces the single test concentration by a dilution series.

Test [2] is described as follows: qHTS RealTime-Glo MT Cell Viability Assay in HEK293 cells - 32 hour (AID 1224868). Note: nearly all actives have a fitted effect of over 50% in size. Note: potency is the fitted concentration of half-maximal effect. In outline:
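HEK293 cells seeded with NanoLuc/prosubstrate reagent, rested 5 h at 37 C, then dosed and kept at 37 C up to 40 h. Nonlytic real-time luminescence from viable cells read at 0, 8, 16, 24, 32 and 40 h.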

The nature of test [3]: A CellTox Green Cytotoxicity Assay to monitor cytotoxicity in HEK293 cells - 0 hour (AID 1224869). Note: nearly all actives have a fitted effect of over 50% in size. In outline:
(§1)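 Fluorescence from a DNA-binding dye excluded by viable cells was measured repeatedly in the same HEK293 wells (600 cells/well) during continuous compound exposure at 37 C. Each assay gives one read point: 0, 8, 16, 24, 32 or 40 h.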

Test [4] can be described thus: qHTS RealTime-Glo MT Cell Viability Assay in HepG2 cells - 40 hour (AID 1224870). Note: nearly all actives have a fitted effect of over 50% in size. Note: potency is the fitted concentration of half-maximal effect. In outline:
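HepG2 cells mixed with RealTime-Glo MT reagents (NanoLuc plus cell-permeant prosubstrate) were seeded at 600 cells/well, incubated 5 h at 37 C/5% CO2, then pinned with compounds in DMSO; nonlytic luminescence tracked viability during 40 h treatment.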

A short description of test [5]: A CellTox Green Cytotoxicity Assay to monitor cytotoxicity in HEK293 cells - 40 hour (AID 1224871). Note: nearly all actives have a fitted effect of over 45% in size. Note: potency is the fitted concentration of half-maximal effect. In outline: as §1
Test [6] is described as follows: qHTS assay to identify small molecule agonists of H2AX - cell viability counter screen (AID 1224847; calls by dose curve; note: nearly all actives have a fitted effect of over 30% in size; note: potency is the fitted concentration of half-maximal effect). In outline:
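Cytotoxicity counter screen in wild-type CHO-K1 cells: a 3 hr compound treatment at 37C across 15 concentrations, followed by CellTiter-Glo luminescence to gauge viable cells.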

The nature of test [7]: qHTS RealTime-Glo MT Cell Viability Assay in HepG2 cells - 24 hour (AID 1224867). Note: nearly all actives have a fitted effect of over 50% in size. Note: potency is the fitted concentration of half-maximal effect. In outline: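 HepG2 cells (600/well) were dispensed with RealTime-Glo reagents, incubated 5 h at 37 °C, then treated with compounds in DMSO for up to 40 h. Nonlytic NanoLuc luminescence reflecting viable cells was read at each stated time point.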
The nature of test [8]: qHTS assay to identify small molecule antagonists of the estrogen related receptor (ERR) signaling pathway from Tox21 library (AID 1224848). Note: nearly all actives have a fitted effect of over 50% in size. Note: potency is the fitted concentration of half-maximal effect. The procedure, abridged: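 Tox21 10K compounds in DMSO tested for ERR pathway antagonism in NTP's ERR cell line; 18 h, 37 C exposure; ONE-Glo luminescence.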

Where “and” joins values, the source holds several entries; their conditions need not be identical. Identical values can stand only once. Inconclusive results are not listed. More than one record can exist for a structure, and the calls need not agree. Calls of active or inactive are those of the source. Unless noted, calls come from the whole dose curve; as a rule, active = well fitted curve in the direction sought with a large enough effect in the repeat runs; inconclusive = weak or mixed curves; inactive = no such curve, though single readings can be large; an effect the other way counts as inactive or inconclusive.
% is set by controls: 0 for no effect and ±100 for the full control effect.

Turning to `BrC1CCC(Br)C(Br)CCC(Br)C(Br)CCC1Br` (configuration not stated), the activity change, positive = activation in test [1] (at 92.4 µM (top of the series)) was -60.1% (inactive) and -54.5% (inactive). The Potency result in test [2], in test [3], in test [4] and in test [5] was “inactive” each time.

For `CCCCCCCCCCCCCC[P+](CCCC)(CCCC)CCCC`, the Potency in test [6] was 3.99 µM (active) and 31.8 µM (active); in test [7], 21.8 µM (active) and 13.8 µM (active); in test [2], 173 nM (active) and 219 nM (active); in test [4], 21.8 µM (active) and 11 µM (active); in test [5] it was 13.7 µM (active) and 17.4 µM (active). The Potency result in test [3] was “inactive”.

`OCCOCCN1CCN(C(c2ccccc2)c2ccc(Cl)cc2)CC1` (configuration not stated): the Potency in test [7] is 48.3 µM (active) and inactive; in test [2], 6.08 µM (active) and inactive; in test [4], 48.3 µM (active) and inactive; in test [5] it was 54.2 µM (active) and inactive. In addition, the Potency result in test [3] is “inactive”.

Regarding `Cc1cc(C2(c3cc(C)c(O)cc3C)OS(=O)(=O)c3ccccc32)c(C)cc1O`, the Potency entry in test [6], in test [2], in test [3], in test [4] and in test [5] was “inactive” throughout. The activity change, positive = activation in test [1] (at 92.4 µM (top of the series)) was -48.1% (inactive) and -15.2% (inactive).

As for `Oc1c(Cl)cc(Cl)c(Cl)c1Cc1c(O)c(Cl)cc(Cl)c1Cl`, the Potency in test [8] is 3.05 µM (active) and 2.73 µM (active) and 3.35 µM (active); in test [2], 3.08 µM (active) and 5.49 µM (active); in test [4], “inactive and 38.9 µM (active)”; in test [5], 48.9 µM (active) and 49 µM (active) and inactive. The activity change, positive = activation in test [1] (at 42.5 µM (top of the series)) is -49.7% (inactive); in test [1] (at 92.4 µM (top of the series)) it was -37.2% (inactive) and -60.8% (inactive). The Potency result in test [7] and in test [3] was “inactive” throughout.

On to `CC[C@]1(O)C[C@@H]2CN(CCc3c([nH]c4ccccc34)[C@@](C(=O)OC)(c3cc4c(cc3OC)N(C)[C@H]3[C@@](O)(C(=O)OC)[C@H](OC(C)=O)[C@]5(CC)C=CCN6CC[C@]43[C@@H]65)C2)C1`, for which the Potency entry in test [6], in test [3], in test [4] and in test [5] was “inactive” throughout. The Potency in test [8] was 26.6 µM (active); in test [2] it was 16.9 nM (active) and 4.8 nM (active). The activity change, positive = activation in test [1] (at 42.5 µM (top of the series)) is -22% (inactive) and -33.9% (inactive).

Take `Nc1cc(S(=O)(=O)O)cc2cc(S(=O)(=O)O)cc(O)c12`: the Potency result in test [6], in test [7], in test [2], in test [3], in test [4] and in test [5] was “inactive” throughout.

Turning to `c1ccc2c(c1)-c1cccc3c1c-2cc1ccccc13`, in test [6], the Potency was 78.2 µM (active) and 89.8 µM (active). Moreover, the Potency result in test [7], in test [2], in test [3], in test [4] and in test [5] was “inactive” in each case.

Turning to `Oc1ccc(Cl)cc1Cc1cc(Cl)ccc1O`, the Potency in test [6] is 51.4 µM (active) and 31.8 µM (active); in test [2], 19.8 µM (active) and 49 µM (active); in test [4], 49.9 µM (active). The Potency entry in test [3] and in test [5] was “inactive” throughout.

For the compound `O=C(O[C@@H]1Cc2c(O)cc(O)cc2O[C@@H]1c1cc(O)c(O)c(O)c1)c1cc(O)c(O)c(O)c1`, the Potency entry in test [6], in test [3] and in test [5] was “inactive” each time. Moreover, the Potency in test [2] is 7.48 µM (active).

As for `N[C@@H]1CONC1=O`, the Potency entry in test [8], in test [7], in test [2], in test [3], in test [4] and in test [5] was “inactive” each time. For the same compound, the activity change, positive = activation in test [1] (at 42.5 µM (top of the series)) is 7.16% (inactive).

As for `Cc1cc(C(C)(C)C)c(O)c(C(C)(C)C)c1`, the Potency result in test [7], in test [2], in test [3] and in test [4] was “inactive” each time. Besides, the Potency in test [5] was 49.1 µM (active).

On to `CC(COc1ccccc1)N(CCCl)Cc1ccccc1` (configuration not stated), for which the Potency entry in test [7], in test [3] and in test [4] was “inactive” throughout. Also, the Potency in test [2] is 49.5 µM (active) and 49 µM (active); in test [5], 49.5 µM (active) and 21.3 µM (active).

For the compound `Cc1cccc2n[nH]nc12`, the Potency entry in test [6], in test [7], in test [2], in test [3], in test [4] and in test [5] was “inactive” in each case. Further, the activity change, positive = activation in test [1] (at 92.4 µM (top of the series)) is 7.89% (inactive) and -7.83% (inactive).

As for `O=C1Nc2ccccc2C1(c1ccc(O)cc1)c1ccc(O)cc1`, the Potency result in test [7], in test [3], in test [4] and in test [5] was “inactive” each time. Moreover, the Potency in test [2] is 49 µM (active) and inactive.
